From PubChem BioAssay
Shown are actives, neighbours in structure and some others; about 1.8% of the full set was active somewhere.
p53ts 39C tox: p53ts cell cytotoxicity, nonpermissive temperature; H1299-p53A138V viability at 39C, ATP luminescence, 24 h; Potency, µM (doses to about 46.1 µM), for the others: top-dose activity change, negative = cell killing, hits mostly cytotoxic; 130,000 compounds, 1.5% hits; AID 902; also: % is scaled to controls: 0 for no effect and ±100 for the full control effect; nearly all actives have a fitted effect of over 55% in size
p53ts 32C kill: cytotoxicity in p53ts cells at permissive temperature; H1299-p53A138V at 32C, ATP luminescence viability, 24 h; 130,000 compounds, 0.93% hits; Potency, µM (highest dose often 46.1 µM), for the others: at the top dose activity change, negative = cytotoxicity, actives largely listed as cytotoxic;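 also: 0% = DMSO and -100% = full killing by reference compound; nearly all actives have a fitted effect of over 55% in size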
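Viability by ATPlite luminescence after 24 h compound treatment (up to 46 uM) at the permissive 32C. Cells are H1299 carrying p53 A138V. Scale runs from DMSO basal to 100 uM tamoxifen as full kill; AC50 from Hill fits.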
Imprint erasure: genomic imprint erasure induction; mouse ES Peg3-LacZ reporter, beta-gal luminescence, 40 h; 110,000 compounds, 0.02% hits; AID 1948; Potency, µM (highest dose often 60.7 µM), for inactives: top-dose activity change, positive = activation, usual class: activators
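Each well holds 300 Peg3LacZ-Neo (maternal) female ES cells incubated 40 h at 37C, 5% CO2. LacZ is measured by BetaGlo luminescence, with AC50 and maximum efficacy derived from dose-response curves.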
Active calls of the source: *; ? = inconclusive; . = no result shown; [ ] = remark or other dose. Calls follow the shape of the dose curve; as a rule, active = well fitted curve in the direction sought with a large enough effect; inconclusive = small, poorly fitted or top-dose-only effect, or another doubt; inactive = no such curve, though single readings can be large; an effect the other way counts as inactive or inconclusive. Potency is read from the fitted curve at half-maximal effect.

SMILES	p53ts 39C tox	p53ts 32C kill	Imprint erasure
COc1ccccc1C(=O)Nc1c(C(=O)N(CCN(C)C)Cc2ccco2)oc2ccccc12	20µM*	19.2%	-9.6%[10.9 µM]
CN1CCN(C(c2cccnc2)c2ccc3cccnc3c2O)CC1 (stereo not drawn)	12.6µM*	-25.4%	-22.6%
COc1ccc(-c2cc(C(=O)NCCc3ccccc3)c3c(-c4ccccc4)[nH]nc3n2)cc1OC	12.6µM*	?	-2.8%[10.9 µM]
COc1ccc(OC)c(NC(=O)Cn2c(=O)cc(-c3ccccc3)c3c(C)nn(C)c32)c1	?	?	7.4%[10.9 µM]
COc1ccc(/C=C/C(=O)Nc2sc(C)c(C)c2C(=O)O)cc1	12.8%	2.51µM*	-12.1%[10.9 µM]
C=Cc1ccc(Cn2c(C(=O)O)c(CNCc3cc(OC)ccc3OC)c3ccc(C)cc32)cc1	12.6µM*	?	17.6%[10.9 µM]
CCOc1ccccc1Oc1ncnc2c1oc1ccccc12	-18.4%	16.8%	-8.9%[10.9 µM]
c1nc(NC2CCNCC2)c2cc(-c3ccoc3)ccc2n1	4.7%	4.5%	-1.1%
COC(=O)c1sccc1S(=O)(=O)N(CC(=O)NCc1ccc(C)cc1)c1ccc(C)c(C)c1	-15.2%	7.2%	-3.7%[10.9 µM]
Cc1cc(C)cc(C(=O)Nc2c(C(=O)Nc3ccccc3F)oc3ccccc23)c1	?	-12.8%	5.2%[10.9 µM]
CCOC(=O)c1nn(-c2ccc3c(c2)CCN3C(C)=O)cc1O	3.98µM*	5.01µM*	-64.2%
Cc1ccccc1-c1cc(NCc2ccccc2)ncn1	-28.6%	?	-6.9%
N#Cc1cccc(NC(=O)N2CC[C@@]3(CCCN(C(=O)c4cnccn4)C3)C2)c1	-7.1%	1.8%	.
O=C(NCc1ccc(Cl)cc1)c1cnc(N2CCCCC2)c2ccccc12	-21.3%	-1.9%	-10.0%[10.9 µM]
CCOC(=O)c1c(NC(=O)c2ccc(S(=O)(=O)N(CC(C)C)CC(C)C)cc2)sc2c1CCN(C(=O)OCC)C2	?	-2.0%	8.2%[10.9 µM]
COc1ccc2nc(NC(=O)c3nc(SC(C)C)ncc3Cl)sc2c1	-9.1%	1.4%	-5.6%[10.9 µM]
COc1ccc(Cl)cc1-c1ccc(C(=O)O)s1	.	.	8.0%[97.3 µM]
CCc1ccc(NS(=O)(=O)c2cc(-c3cnc(C4CC4)o3)ccc2C)cc1	20µM*	31.4%	14.9%[10.9 µM]
CC1(C)CC(=O)C2=C(C1)OC1=C(C(=O)CC(C)(C)C1)C2c1ccc(O)cc1O	144.6%	25.1µM*	-32.5%
C#CCn1c(/C=C/c2ccc(Cl)cc2)nc2ccccc21	3.16µM*	3.98µM*	-25.8%[10.9 µM]
Cc1c(C(=O)N(Cc2ccccc2F)C2CCS(=O)(=O)C2)oc2ccc(F)cc12 (stereo not drawn)	9.7%	13.0%	16.6%[10.9 µM]
O=C(NCc1cccs1)C1CCC(CNS(=O)(=O)c2ccc(Br)s2)CC1 (stereo not drawn)	1.8%	-4.2%	-8.0%
COc1ccc(-c2nc3ccccc3s2)cc1NC(=O)COc1ccc(C)cc1	-2.2%	-12.0%	?
Cc1ccc(NS(=O)(=O)c2ccc3oc(=O)c4ncn(C)c4c3c2)cc1C	?	?	-4.2%[10.9 µM]
CC(C)Cn1c(/C=C/c2ccc(F)cc2)nc2ccccc21	10µM*	12.6µM*	-9.5%[10.9 µM]
SMILES	p53ts 39C tox	p53ts 32C kill	Imprint erasure
CC(C)CN1CCCC2(CCN(C(=O)c3cnccn3)CC2)C1	-1.9%	3.2%	.
N#Cc1cc(C(=O)c2ccccc2OCC(=O)Nc2ccccc2)cn(C2CCCCC2)c1=O	2.1%	-1.7%	.
O=C(Cn1ncc2c(=O)oc3ccccc3c21)Nc1cc(F)ccc1F	6.31µM*	2.9%	?
C[C@H]1C2=C3C(C[C@H]4C(=O)N(c5ccccc5)C(=O)[C@H]4[C@H]3[C@@]3(Cc4ccccc4)C(=NCCc4c[nH]c5ccccc45)OC(=O)N3C2=O)[C@H]2C(=O)N(c3ccccc3)C(=O)[C@H]21 (stereo partly drawn)	-1.3%	10.7%	-4.9%
CN(C)S(=O)(=O)c1ccc2nc(NC(=O)c3cccnc3)sc2c1	?	15.8µM*	-55.2%
CCN1CCN(c2cc(C)c3cc(NC(=O)c4cnccn4)ccc3n2)CC1	3.8%	-0.8%	4.1%
COc1ccc(NC(=O)N(Cc2nnc3n2CCCCC3)c2ccc(OC)c(Cl)c2)cc1	22.7%	15.3%	3.4%[10.9 µM]
Cc1cc(S(=O)(=O)Nc2cc3c(cc2N2CCOCC2)n(C)c(=O)n3C)ccc1F	-0.1%	19.0%	1.3%[10.9 µM]
Cc1cc(C)cc(OCC(=O)NCCN2CCOCC2)c1	-2.0%	-8.3%	-4.8%
Cc1ccc(Nc2c(-c3ccccn3)nc3ccc(Br)cn23)cc1	17.2%	-6.7%	-6.4%[10.9 µM]
COc1cc(NS(=O)(=O)c2ccc3oc(=O)c4ncn(C)c4c3c2)cc(OC)c1	?	-28.7%	7.9%[10.9 µM]
COC(=O)c1ccc(NC(=O)Cn2c(=O)oc3ccccc32)cc1	-3.0%	-2.9%	-1.6%[10.9 µM]
